# From ChEMBL document CHEMBL3988442, “University of Dundee, Small-Polar-MMV Screening Library” (2021)
# Out of some 66,000 compounds screened, about 960 (1.5%) showed an effect of 50% or more. What follows is part of a selection rich in strong results, with near analogues and random picks from the rest.
# Tested on: Trypanosoma brucei
# Assay: Trypanosoma brucei 72 hour study
# Format: functional, organism-based
# Set-up: scale not given: in the data most compounds retested in dose-response had high values
compound,measurement,setting,value
CCc1nnc(CN(C)CC2CCCCC2)o1,Percent Effect,"30 µM, 30.03 µM",-20.72%
Cc1cnc(C(=O)N2CCc3ncnc(C)c3CC2)cn1,Percent Effect,"30 µM, 30.03 µM",54.93%
Cc1ccc(C(=O)N2CCc3ncnc(C)c3CC2)cn1,Percent Effect,"30 µM, 30.03 µM",1.33%
Cc1ncnc2c1CCN(C(=O)c1cnccn1)CC2,Percent Effect,"30.3 µM, […]",17.88%
CCNC(=O)N(C)C1CCN(Cc2ncc(C)c(OC)c2C)CC1,Percent Effect,10 µM,-34.27%
Cc1cc(C(=O)N2CCC3(CC2)CC(c2cccnc2)C(=O)N3)no1.O=C(O)C(F)(F)F (stereo unspecified),Percent Effect,"30 µM, 30.03 µM",-44.38%
O=C1CC(NCc2ncc[nH]2)CN1CCc1cccc(Cl)c1 (stereo unspecified),Percent Effect,"30 µM, 30.03 µM",84.65%
O=C1CC(NCc2ccncc2)CN1CCc1cccc(Cl)c1 (stereo unspecified),Percent Effect,"30 µM, 30.03 µM",-25.97%
Cc1nc[nH]c1CNC1CC(=O)N(CCc2cccc(Cl)c2)C1 (stereo unspecified),Percent Effect,"30 µM, 30.03 µM",-48.22%
Cc1ncc(CNC2CC(=O)N(CCc3ccc(F)cc3)C2)n1C (stereo unspecified),Percent Effect,"30 µM, 30.03 µM",23.38%
O=C1CC(NCc2ccccn2)CN1CCc1ccc(F)cc1 (stereo unspecified),Percent Effect,"30 µM, 30.03 µM",2.338%
COc1ccc(CCN2CC(NCc3ncc[nH]3)CC2=O)cc1 (stereo unspecified),Percent Effect,"30 µM, 30.03 µM",64.92%
CCN1CCN(C(C)CNC(=O)Nc2nc3ccccc3s2)CC1 (stereo unspecified),Percent Effect,"30.3 µM, […]",21.11%
Fc1ccc(CN2CCc3ncnc(C4CC4)c3CC2)cc1.O=C(O)C(F)(F)F,Percent Effect,"30 µM, 30.03 µM",-12.14%
Cc1ccc(O)c(-c2cc(NCCO)nc3[nH]ccc23)c1,Percent Effect,"30 µM, 30.03 µM",-9.914%
CC(=O)N1[C@H](CN(C)C)C[C@@H]2CN(C(=O)c3occc3C)CC[C@@H]21.O=C(O)C(F)(F)F,Percent Effect,"30.3 µM, […]",-4.239%
O=C(O)C(F)(F)F.O=S(=O)(C1CC1)N1CCO[C@H]2[C@@H](Oc3ncccc3F)CC[C@@H]21,Percent Effect,"30.3 µM, […]",-15.89%
CC(C)c1cn(CC(=O)NC2CC(=O)N(CCc3ccccc3)C2)nn1 (stereo unspecified),Percent Effect,"30.3 µM, […]",-9.844%
CCN(Cc1noc(CC(C)C)n1)Cc1ccccc1C,Percent Effect,"30.3 µM, […]",13.68%
CCN(Cc1noc(CC(C)C)n1)Cc1ccccc1C(=O)O,Percent Effect,"30.3 µM, […]",12.17%
CCN(Cc1noc(CC(C)C)n1)Cc1ccccc1Cl,Percent Effect,"30.3 µM, […]",100%
COc1cccc(CN2CCCC(c3nn(C)c4nccnc34)C2)c1.Cl (stereo unspecified),Percent Effect,"30.3 µM, […]",-9.344%
Cc1cnc(CN2C[C@H]3C[C@H](Oc4ccccc4)C[C@H]3C2)cn1,Percent Effect,"30.3 µM, […]",-12.87%
Cc1nc(COCc2cnc3n2CCN(C2CCC2)C3C)cs1.O=C(O)C(F)(F)F (stereo unspecified),Percent Effect,"30 µM, 30.03 µM",-3.887%
Cc1nc(COCc2cnc3n2CCN(C)C3C)cs1.O=C(O)C(F)(F)F (stereo unspecified),Percent Effect,"30.3 µM, […]",14.84%
Cc1nc(COCc2cnc3n2CCN(CC2CCC2)C3C)cs1.O=C(O)C(F)(F)F (stereo unspecified),Percent Effect,"30 µM, 30.03 µM",77.97%
O=C(NCc1ccco1)[C@H]1C[C@@H]2CCN(c3cccc(F)c3)C[C@H]2O1.O=C(O)C(F)(F)F,Percent Effect,"30.3 µM, […]",0.588%
COc1ccc(-c2nc(CN3CCCC(OC)C3)c(C)o2)c(F)c1 (stereo unspecified),Percent Effect,"30.3 µM, […]",99.32%
COCc1ncn(Cc2nc(-c3ccc(OC)cc3F)oc2C)n1,Percent Effect,"30.3 µM, […]",-22.44%
CCCOC1CCCN(Cc2nc(-c3ccc(F)cc3F)oc2C)C1 (stereo unspecified),Percent Effect,"30.3 µM, […]",19.33%
Cc1nnc(CN2C[C@H]3CC[C@@H]2CN(C2Cc4ccccc4C2)C3)o1,Percent Effect,"30 µM, 30.03 µM",19.71%
COCC1N(C(=O)c2ccco2)[C@H]2CC[C@]1(O)CC2 (stereo partly specified),Percent Effect,"30.3 µM, […]",-31.26%
O=C(NCC1CC1)[C@H]1C[C@@H]2CN(S(=O)(=O)Cc3ccccc3)C[C@H]1O2,Percent Effect,"30 µM, 30.03 µM",-18.74%
O=C(NCC1CCCCC1)NC1CCCc2c1cnn2CCO (stereo unspecified),Percent Effect,"30 µM, 30.03 µM",-28.76%
O=C(NCC(F)(F)F)NC1CCCc2c1cnn2CCO (stereo unspecified),Percent Effect,"30 µM, 30.03 µM",3.56%
O=C(NC1CCCCC1)NC1CCCc2c1cnn2CCO (stereo unspecified),Percent Effect,"30 µM, 30.03 µM",61.21%
COc1ccc(CN2CCc3ncnc(C4CC4)c3CC2)cc1.O=C(O)C(F)(F)F,Percent Effect,"30 µM, 30.03 µM",-6.255%
Cc1nc(C)n(CC2CCCCN2Cc2nc3ccccc3o2)n1 (stereo unspecified),Percent Effect,"30.3 µM, […]",-29.61%
same,Percent Effect,"10 mM, 10 mM as filed; unlikely as a test dose",-25.93%
Cc1cc(N2CCCC(O)(CN(C)C)C2)c2cc3c(cc2n1)OCO3 (stereo unspecified),Percent Effect,"30 µM, 30.03 µM",17.65%
Cc1cc(N2CCC(O)(CN(C)C)C2)c2cc3c(cc2n1)OCO3 (stereo unspecified),Percent Effect,"30 µM, 30.03 µM",101.2%
Cc1cc(N2CCCC3(CN(C)C(=O)O3)C2)c2cc3c(cc2n1)OCO3 (stereo unspecified),Percent Effect,"30 µM, 30.03 µM",-17.57%
CN(C)C[C@H]1OC[C@@H]2CCN(S(=O)(=O)c3ccc(F)cc3)C[C@@H]21.O=C(O)C(F)(F)F,Percent Effect,"30 µM, 30.03 µM",-20.07%
Cn1cncc1CN1CCC2(CC1)COCCN(S(C)(=O)=O)C2.O=C(O)C(F)(F)F,Percent Effect,"30.3 µM, […]",-5.891%
CCOC(=O)N1CC2(CCNCC2)c2cc(Cl)ccc21.Cl,Percent Effect,"30.3 µM, […]",80.77%
CC(C)C[C@H](N)C(=O)N1CC2(CCNCC2)c2cc(Cl)ccc21.Cl.Cl,Percent Effect,"30.3 µM, […]",46.04%
